Inhibition data for 11 molecules are collected here from ChEMBL document CHEMBL1961873, “Compounds: GSK PKIS; Assays: Nanosyn kinase panel” (2012).

Each structure is given as a SMILES string.

Assay [1] has as its target Serine/threonine-protein kinase MRCK alpha (Homo sapiens) (UniProt Q5VT25). To be noted: at 0.1 µM.
The target is the same in assay [2]. To be noted: at 1 µM.
In assay [3] the target is Serine/threonine-protein kinase MRCK beta (Homo sapiens) (UniProt Q9Y5S2). The following applies: at 0.1 µM.
Sequence of Serine/threonine-protein kinase MRCK beta (Homo sapiens) (Q9Y5S2 whole entry): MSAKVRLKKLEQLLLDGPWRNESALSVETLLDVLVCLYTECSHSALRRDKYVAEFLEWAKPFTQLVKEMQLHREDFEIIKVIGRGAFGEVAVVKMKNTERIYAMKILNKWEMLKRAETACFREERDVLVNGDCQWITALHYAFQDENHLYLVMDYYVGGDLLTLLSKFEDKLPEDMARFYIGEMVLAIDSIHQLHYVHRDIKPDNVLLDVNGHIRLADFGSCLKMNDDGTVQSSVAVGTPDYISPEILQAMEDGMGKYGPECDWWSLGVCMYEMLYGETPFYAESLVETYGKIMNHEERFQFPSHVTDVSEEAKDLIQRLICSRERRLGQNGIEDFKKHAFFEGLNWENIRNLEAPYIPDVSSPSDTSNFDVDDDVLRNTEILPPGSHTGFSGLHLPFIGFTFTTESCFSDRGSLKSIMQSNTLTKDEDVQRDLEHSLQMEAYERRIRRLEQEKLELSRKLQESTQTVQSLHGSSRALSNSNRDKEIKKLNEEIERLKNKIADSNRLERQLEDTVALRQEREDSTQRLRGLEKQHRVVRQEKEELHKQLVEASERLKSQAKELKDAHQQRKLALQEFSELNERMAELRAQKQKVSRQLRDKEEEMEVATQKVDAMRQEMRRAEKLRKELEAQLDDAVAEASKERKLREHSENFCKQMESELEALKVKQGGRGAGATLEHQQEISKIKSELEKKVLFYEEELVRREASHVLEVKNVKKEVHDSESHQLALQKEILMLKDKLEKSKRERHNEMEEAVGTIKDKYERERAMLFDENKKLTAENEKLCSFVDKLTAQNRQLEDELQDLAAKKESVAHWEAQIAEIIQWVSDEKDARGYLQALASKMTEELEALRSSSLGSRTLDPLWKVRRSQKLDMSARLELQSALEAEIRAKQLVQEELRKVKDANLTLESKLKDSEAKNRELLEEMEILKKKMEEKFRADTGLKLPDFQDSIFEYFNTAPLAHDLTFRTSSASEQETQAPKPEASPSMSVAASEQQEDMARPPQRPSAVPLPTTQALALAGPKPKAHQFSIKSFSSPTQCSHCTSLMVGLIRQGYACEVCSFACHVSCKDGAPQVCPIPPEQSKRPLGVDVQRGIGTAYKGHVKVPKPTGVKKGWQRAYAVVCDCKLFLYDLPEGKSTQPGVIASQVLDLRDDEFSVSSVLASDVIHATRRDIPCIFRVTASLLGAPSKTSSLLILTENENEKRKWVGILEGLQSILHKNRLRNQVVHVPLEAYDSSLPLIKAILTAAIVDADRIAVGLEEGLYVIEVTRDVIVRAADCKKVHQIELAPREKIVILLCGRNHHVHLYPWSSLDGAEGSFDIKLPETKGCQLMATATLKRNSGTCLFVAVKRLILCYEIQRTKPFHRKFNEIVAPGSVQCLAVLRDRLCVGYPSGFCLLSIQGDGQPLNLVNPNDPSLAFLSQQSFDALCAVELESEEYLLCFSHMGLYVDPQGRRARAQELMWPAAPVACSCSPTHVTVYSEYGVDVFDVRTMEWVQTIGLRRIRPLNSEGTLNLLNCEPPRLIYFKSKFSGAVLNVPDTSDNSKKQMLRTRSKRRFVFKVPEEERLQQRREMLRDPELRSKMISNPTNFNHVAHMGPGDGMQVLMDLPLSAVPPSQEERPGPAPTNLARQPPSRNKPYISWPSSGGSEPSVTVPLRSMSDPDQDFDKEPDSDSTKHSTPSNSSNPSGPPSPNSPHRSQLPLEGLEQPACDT
Assay [4] shares this target. To be noted: at 1 µM.
The target in assay [5] is Ribosomal protein S6 kinase alpha-5 (Homo sapiens) (UniProt O75582). The following applies: at 0.1 µM.
Assay [6] shares this target. To be noted: at 1 µM.
In assay [7] the target is Ribosomal protein S6 kinase alpha-4 (Homo sapiens) (UniProt O75676). The following applies: at 0.1 µM.
Sequence of Ribosomal protein S6 kinase alpha-4 (Homo sapiens) (O75676 whole entry, looked up): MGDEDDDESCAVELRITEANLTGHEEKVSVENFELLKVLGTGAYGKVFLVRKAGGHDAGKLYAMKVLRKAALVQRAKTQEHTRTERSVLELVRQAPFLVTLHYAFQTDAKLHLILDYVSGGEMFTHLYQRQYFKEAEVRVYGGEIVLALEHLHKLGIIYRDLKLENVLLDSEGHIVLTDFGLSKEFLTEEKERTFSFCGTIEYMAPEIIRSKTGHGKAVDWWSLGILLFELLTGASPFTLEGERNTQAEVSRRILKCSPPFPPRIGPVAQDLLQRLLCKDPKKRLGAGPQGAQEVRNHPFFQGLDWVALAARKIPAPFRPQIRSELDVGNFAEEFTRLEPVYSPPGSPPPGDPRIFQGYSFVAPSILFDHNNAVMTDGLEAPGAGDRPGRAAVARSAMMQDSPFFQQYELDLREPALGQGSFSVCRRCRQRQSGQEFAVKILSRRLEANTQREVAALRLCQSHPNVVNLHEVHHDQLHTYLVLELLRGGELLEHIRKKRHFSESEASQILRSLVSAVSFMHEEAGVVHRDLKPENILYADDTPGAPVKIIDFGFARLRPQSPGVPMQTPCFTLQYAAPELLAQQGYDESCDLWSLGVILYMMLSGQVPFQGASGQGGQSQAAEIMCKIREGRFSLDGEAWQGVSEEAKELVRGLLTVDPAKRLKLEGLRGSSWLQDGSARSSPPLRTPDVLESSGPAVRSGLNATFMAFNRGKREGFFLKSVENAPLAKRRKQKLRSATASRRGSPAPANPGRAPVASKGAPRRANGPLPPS
For assay [8] the target is unchanged. To be noted: at 1 µM.
Assay [9] concerns the target Ribosomal protein S6 kinase beta-1 (Homo sapiens) (UniProt P23443). The following applies: at 0.1 µM.
For assay [10] the target is unchanged. The following applies: at 1 µM.
Assay [11] addresses T1, 3-phosphoinositide-dependent protein kinase 1 (Homo sapiens) (UniProt O15530).
T1 sequence (whole entry): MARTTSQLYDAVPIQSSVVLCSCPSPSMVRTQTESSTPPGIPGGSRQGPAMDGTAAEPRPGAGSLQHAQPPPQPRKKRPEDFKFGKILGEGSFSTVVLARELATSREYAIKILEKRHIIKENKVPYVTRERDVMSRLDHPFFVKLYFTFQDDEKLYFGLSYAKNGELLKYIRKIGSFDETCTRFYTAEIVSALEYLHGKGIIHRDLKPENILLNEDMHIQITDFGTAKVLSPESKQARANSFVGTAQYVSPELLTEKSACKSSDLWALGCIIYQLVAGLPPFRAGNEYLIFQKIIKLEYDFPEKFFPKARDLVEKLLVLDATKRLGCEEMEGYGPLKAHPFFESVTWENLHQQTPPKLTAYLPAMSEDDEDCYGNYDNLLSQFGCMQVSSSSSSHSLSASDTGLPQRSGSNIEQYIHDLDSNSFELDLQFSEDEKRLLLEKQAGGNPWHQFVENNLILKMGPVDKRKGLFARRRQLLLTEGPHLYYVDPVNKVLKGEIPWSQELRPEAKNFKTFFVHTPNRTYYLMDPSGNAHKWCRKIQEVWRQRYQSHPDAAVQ
To be noted: at 0.1 µM.

In assay [12] the target is cAMP-dependent protein kinase catalytic subunit alpha (Homo sapiens) (UniProt P17612). The following applies: at 0.1 µM.
Assay [13] shares this target. The following applies: at 1 µM.
Assay [14] concerns the target Protein kinase C alpha type (Homo sapiens) (UniProt P17252). To be noted: at 0.1 µM.
For assay [15] the target is unchanged. The following applies: at 1 µM.
Assay [16] concerns the target Protein kinase C beta type (Homo sapiens) (UniProt P05771). The following applies: at 0.1 µM.
Assay [17] has the same target. To be noted: at 1 µM.
Assay [18] addresses Protein kinase C eta type (Homo sapiens) (UniProt P24723). To be noted: at 0.1 µM.
Assay [19] has the same target. To be noted: at 1 µM.
Assay [20] has as its target Protein kinase C gamma type (Homo sapiens) (UniProt P05129). To be noted: at 0.1 µM.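 Note: values are mean percent inhibition of PKC gamma.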

Sequence of Protein kinase C beta type (Homo sapiens) (P05771 2-671 limits assumed): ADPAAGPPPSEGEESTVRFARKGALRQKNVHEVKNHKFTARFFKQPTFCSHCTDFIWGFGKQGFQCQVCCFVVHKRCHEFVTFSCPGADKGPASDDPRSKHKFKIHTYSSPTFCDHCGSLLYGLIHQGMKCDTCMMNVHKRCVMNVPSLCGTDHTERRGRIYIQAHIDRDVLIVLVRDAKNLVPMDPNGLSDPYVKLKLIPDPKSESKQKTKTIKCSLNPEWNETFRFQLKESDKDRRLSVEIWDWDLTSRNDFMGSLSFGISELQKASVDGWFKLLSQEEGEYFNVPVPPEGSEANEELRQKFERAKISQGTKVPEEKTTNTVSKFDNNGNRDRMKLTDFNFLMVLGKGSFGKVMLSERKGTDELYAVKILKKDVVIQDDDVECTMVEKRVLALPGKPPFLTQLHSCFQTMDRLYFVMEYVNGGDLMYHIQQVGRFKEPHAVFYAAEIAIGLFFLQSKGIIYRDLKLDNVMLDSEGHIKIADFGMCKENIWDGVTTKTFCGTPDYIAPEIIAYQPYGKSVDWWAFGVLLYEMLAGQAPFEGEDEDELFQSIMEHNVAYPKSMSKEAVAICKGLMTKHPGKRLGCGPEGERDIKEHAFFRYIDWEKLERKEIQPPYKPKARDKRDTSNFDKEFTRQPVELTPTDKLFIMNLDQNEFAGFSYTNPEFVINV
Sequence of Protein kinase C eta type (Homo sapiens) (P24723 whole entry): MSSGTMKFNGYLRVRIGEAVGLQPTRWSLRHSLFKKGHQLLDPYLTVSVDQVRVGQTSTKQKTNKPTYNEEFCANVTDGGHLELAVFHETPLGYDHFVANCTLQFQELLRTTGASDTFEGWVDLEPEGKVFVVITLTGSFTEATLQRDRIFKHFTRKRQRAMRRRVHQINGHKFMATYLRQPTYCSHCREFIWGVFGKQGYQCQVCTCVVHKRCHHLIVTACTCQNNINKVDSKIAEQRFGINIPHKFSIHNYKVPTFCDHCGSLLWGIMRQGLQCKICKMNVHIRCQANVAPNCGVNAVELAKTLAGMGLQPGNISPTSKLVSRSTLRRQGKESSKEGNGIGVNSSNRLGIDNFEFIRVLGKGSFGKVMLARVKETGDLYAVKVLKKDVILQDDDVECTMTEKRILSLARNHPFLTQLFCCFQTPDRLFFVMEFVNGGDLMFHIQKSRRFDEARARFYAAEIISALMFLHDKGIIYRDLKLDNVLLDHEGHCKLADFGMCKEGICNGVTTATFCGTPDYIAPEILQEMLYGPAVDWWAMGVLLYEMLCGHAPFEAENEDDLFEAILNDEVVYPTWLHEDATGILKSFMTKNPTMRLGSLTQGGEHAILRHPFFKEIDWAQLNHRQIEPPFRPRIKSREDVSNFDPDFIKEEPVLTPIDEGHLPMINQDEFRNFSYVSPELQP
Sequence of Ribosomal protein S6 kinase beta-1 (Homo sapiens) (P23443 whole entry, looked up): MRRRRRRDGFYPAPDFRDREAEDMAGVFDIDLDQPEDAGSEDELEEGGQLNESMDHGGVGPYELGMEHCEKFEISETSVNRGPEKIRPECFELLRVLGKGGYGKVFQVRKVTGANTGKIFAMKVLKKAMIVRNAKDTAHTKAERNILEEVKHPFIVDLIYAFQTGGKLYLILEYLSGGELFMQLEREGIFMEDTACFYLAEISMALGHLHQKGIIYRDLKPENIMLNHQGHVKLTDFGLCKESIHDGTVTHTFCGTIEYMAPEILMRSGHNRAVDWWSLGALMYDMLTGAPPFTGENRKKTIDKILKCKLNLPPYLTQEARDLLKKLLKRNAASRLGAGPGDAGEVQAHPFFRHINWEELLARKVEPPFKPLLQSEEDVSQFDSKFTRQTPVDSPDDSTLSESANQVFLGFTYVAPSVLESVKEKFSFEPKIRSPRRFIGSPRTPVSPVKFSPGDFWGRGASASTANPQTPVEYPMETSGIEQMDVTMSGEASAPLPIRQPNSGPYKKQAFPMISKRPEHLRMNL

For `COc1ccc2cc(-c3c(-c4ccncc4)nc(-c4ccc([S+](C)[O-])cc4)n3C)ccc2c1` (stereo not given), the inhibition (commonly the drop in the measured response relative to a control, in per cent) in [1] turned out to be 0.19%; in [2], 1.36%; in [3] it was 0.92%; in assay [4], 1.62%; in [5], 3.04%; in assay [6] it was 1.94%. Further, the inhibition is 1.31% in [7]; 4.13% in [8]; 2.56% in [9]; 2.88% in assay [10]; 0.4% in assay [11]; 1.97% in assay [12]. For the same molecule, the inhibition came to 9.5% in assay [13]; 0.25% in assay [14]; 0.94% in [15]; 0.88% in assay [16]; 7.1% in [17]; 2.61% in assay [18]. The inhibition in assay [19] is -1.46%; in [20], 1.09%.

In the case of `CCc1cccc(NC(=O)Nc2ccc(Oc3ccc4nc(NC(=O)OC)[nH]c4c3)cc2)c1`, the inhibition in [1] is 1.75%; in assay [2] it was 2.04%; in [3], 0.03%; in assay [4], 0.65%; in assay [5] it was -4.58%; in [6] it was -1.65%. For the same molecule, the inhibition in assay [7] was 1.22%; in [8] it was 1.3%; in assay [9], 4.31%; in assay [10] it was 5.19%; in assay [11], 2.37%; in [12], 2.93%. Besides, the inhibition is 0.86% in assay [13]; 0.7% in [14]; 0.72% in assay [15]; 0.28% in assay [16]; 1.12% in [17]; 2.69% in assay [18]. Further, the inhibition was 2.14% in [19] and 1.95% in assay [20].

For `CN(C)c1cc2c(Nc3ccc4nc(Cc5ccccc5)[nH]c4c3)ncnc2cn1`, the inhibition in [1] was -0.16%; in [2] it was 1.32%; in [3] it was 0.33%; in assay [4], 0.93%; in assay [5], 4.14%; in assay [6], 4.53%. Also, the inhibition was 1.93% in assay [7]; 2.96% in [8]; 2.15% in [9]; 4.96% in assay [10]; 4.68% in assay [11]; 3.66% in assay [12]. In addition, the inhibition is 2.62% in [13]; 1.27% in assay [14]; 2.33% in assay [15]; -1.06% in [16]; 2.6% in assay [17]; 3.25% in assay [18]. Further, the inhibition turned out to be 3.62% in [19] and 3.66% in assay [20].

As for `c1cnn2ncc(-c3ccnc(Nc4ccc5c(c4)OCCO5)n3)c2c1`, the inhibition is -0.46% in assay [1]; 0.87% in assay [2]; 1.21% in [3]; 1.8% in assay [4]; 4.5% in [5]; 6.82% in [6]. Further, the inhibition amounted to 2.97% in assay [7]; 6.51% in assay [8]; 1.67% in assay [9]; 5.63% in assay [10]; 4.84% in assay [11]; 1.74% in assay [12]. Besides, the inhibition amounted to 7.09% in assay [13]; 2.47% in assay [14]; 20.4% in assay [15]; 1.95% in assay [16]; 4.36% in [17]; 4.51% in assay [18]. Besides, the inhibition is 8.26% in assay [19] and 1.93% in assay [20].

Take `COc1ccc(-c2coc3ncnc(N)c23)cc1`: the inhibition was 0.52% in [1]; -0.11% in assay [2]; 1.16% in assay [3]; 1.93% in assay [4]; 9.6% in assay [5]; 8.17% in assay [6]. For the same molecule, the inhibition in assay [7] was found to be 1.64%; in assay [8], 3.84%; in assay [9], 1.77%; in [10], 2.26%; in assay [11] it was 0.68%; in assay [12], 1.5%. Besides, the inhibition is 1.74% in [13]; 0.29% in assay [14]; 1.92% in [15]; -0.46% in [16]; -0.25% in assay [17]; 3.06% in [18]. The inhibition in [19] was 2.62%; in [20], 0.83%.

Take `COc1ccc(-c2nn3ncccc3c2-c2ccnc(Nc3ccc(Cl)c(C(F)(F)F)c3)n2)cc1`: the inhibition is -0.16% in assay [1]; 3.43% in assay [2]; -1.37% in [3]; 0.06% in assay [4]; 1.49% in assay [5]; 1.69% in assay [6]. Besides, the inhibition in assay [7] turned out to be 0.22%; in assay [8], 2.02%; in [9], 0.17%; in [10], 2.22%; in assay [11] it was 0.17%; in [12], 1.59%. Besides, the inhibition in assay [13] is 1.26%; in assay [14], 0.22%; in assay [15], -0.2%; in assay [16], 0.17%; in assay [17], 3.13%; in assay [18] it was 2.79%. For the same molecule, the inhibition came out at 2.3% in [19] and 1.74% in assay [20].

Take `COc1cc2ncn(-c3cc(OCc4ccccc4Cl)c(C(N)=O)s3)c2cc1OC`: the inhibition in [1] is -0.28%; in [2], 2.18%; in [3], 0.86%; in assay [4], 1.67%; in [5], -5.34%; in [6] it was -5.25%. Moreover, the inhibition in assay [7] is 0.79%; in assay [8], 3.02%; in assay [9], 0.47%; in [10], 0.64%; in assay [11], 7.8%; in assay [12], -0.08%. Moreover, the inhibition is -0.94% in [13]; 0% in assay [14]; 1.42% in [15]; 0.65% in assay [16]; 0.68% in assay [17]; 1.47% in assay [18]. Besides, the inhibition in [19] was 2.19%; in [20] it was -0.07%.

For the molecule `COc1cc(C)c(NC(=O)CN(C)C)cc1Nc1nc(Nc2cccc(F)c2C(N)=O)c2cc[nH]c2n1`, the inhibition was -0.22% in assay [1]; 2.53% in assay [2]; -0.26% in assay [3]; 1.65% in assay [4]; 1.58% in assay [5]; 0.97% in [6]. Besides, the inhibition in assay [7] is -0.16%; in [8] it was 2.07%; in assay [9] it was 2.03%; in assay [10] it was 3.01%; in assay [11], 2.96%; in [12] it was 1.08%. Moreover, the inhibition in assay [13] was -0.43%; in assay [14], 1.34%; in [15] it was 5.42%; in [16] it was -0.18%; in assay [17], -0.1%; in assay [18], 1.08%. Also, the inhibition in [19] worked out at 1.46%; in assay [20], 3.92%.

Take `CS(=O)(=O)Nc1ccc(N/C=C2\C(=O)Nc3ccccc32)cc1`: the inhibition was -2.44% in assay [1]; -0.5% in [2]; 0.24% in assay [3]; -0.45% in assay [4]; -1.26% in assay [5]; -0.97% in assay [6]. Moreover, the inhibition is -0.53% in [7]; 7.44% in assay [8]; -0.58% in assay [9]; 3.4% in assay [10]; 2.23% in assay [11]; -2% in assay [12]. Also, the inhibition in [13] was 0.29%; in assay [14] it was -0.53%; in assay [15], 0.61%; in [16], -0.94%; in assay [17], -1.13%; in assay [18], -0.7%. Also, the values for the inhibition in [19] and in assay [20] were -4.5% and -3.28%, respectively.

`O=C(Nc1n[nH]c2nc(-c3ccco3)c(Br)cc12)C1CC1`: the inhibition was 0.4% in assay [1]; -0.6% in assay [2]; 1.27% in [3]; 0.57% in [4]; 3.55% in assay [5]; 1.89% in assay [6]. The inhibition in [7] was determined as 0.7%; in assay [8], 2.64%; in [9], 1.19%; in assay [10] it was 2.07%; in assay [11], 2%; in [12], 1.31%. Besides, the inhibition in assay [13] was 2.05%; in assay [14], 0.29%; in assay [15], 0.28%; in [16], 1.29%; in assay [17] it was -0.77%; in assay [18], 3.62%. The results for the inhibition in assay [19] and in assay [20] were 2.72% and 0.45%, respectively.

Regarding `CS(=O)(=O)CCNCc1ccc(-c2ccc3ncnc(Nc4ccc(OCc5cccc(F)c5)c(C(F)(F)F)c4)c3c2)o1`, the inhibition was -0.31% in assay [1]; 1.73% in assay [2]; -0.15% in assay [3]; 0.67% in [4]; 9.28% in assay [5]; 8.53% in [6]. Also, the inhibition was found to be 2.67% in assay [7]; 2.44% in [8]; 1.58% in assay [9]; 2.22% in assay [10]; 2.02% in assay [11]; 1.79% in assay [12]. In addition, the inhibition in assay [13] is 2.53%; in [14], 1.25%; in assay [15] it was 1.29%; in assay [16], 0.59%; in [17], 1.62%; in assay [18], 4.51%. For the same molecule, the inhibition in assay [19] is 4.84%; in assay [20], 1.87%.
